Data from PubChem BioAssay (NCI).
About 79,000 compounds went through this panel and 15% of them were active in at least one assay; those are over-represented in the sample as a whole. Values without a mark were called inactive. Activity calls are given as the source filed them. No stated cut-off is given here; in the data, active means growth inhibition above about 70%; inactive means the rest.

assay: NCI Yeast Anticancer Drug Screen. Data for the rad50 strain (AID 155);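 further: 0% = growth of vehicle-only cultures of the same strain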; settings: S. cerevisiae rad50 strain growth inhibition; at 3.7 µM; stronger effect = higher value
Method in brief: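 Genetically altered yeast (DNA repair pathway); compound treatment; growth inhibition vs vehicle ctrl.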

| SMILES | growth inhibition |
| --- | --- |
| COc1ccc2nc3cccc([N+](=O)[O-])c3c(NCCNCCN(C)C)c2c1 | -5% |
| Cc1cccc(/C=N/NC(=S)NC2CCCCC2)n1 | -9% |
| COC(=O)C(=O)c1c(-c2ccc(Cl)c(Cl)c2)[nH]c2[nH]n(-c3ccccc3)c(=O)c2c1=O | 27% |
| c1ccc([P+](CCN2Cc3ccccc3C2)(c2ccccc2)c2ccccc2)cc1 | 64% |
| Cc1cc(C)c2[s+]snc2c1 | 1% |
| CC(C)(Br)C(=O)/C=C/c1ccccc1 | 11% |
| Cc1ccc(S(=O)(=O)NC(=O)C2C(=O)CC3(CCCCC3)CC2=O)cc1 | -6% |
| NC(=S)N1N=C2c3ccccc3CC[C@H]2[C@@H]1c1ccc(Cl)cc1 | -2% |
| O=[N+]([O-])/C=C/c1cc2ccc3ccccc3c2[nH]1 | 70% (active) |
| O=C1C(=C2CCCC2)CCC1CN1CCCCC1 (configuration not stated) | 8% |
| OC(CC(O)(C(F)(F)F)C(F)(F)F)c1ccc(C(O)CC(O)(C(F)(F)F)C(F)(F)F)cc1 (configuration not stated) | 50% |
| COc1cc2c(cc1OC)[C@@H](Nc1ccc(C#N)cc1)C1COC(=O)[C@@H]1C2c1cc(OC)c(O)c(OC)c1 (some centres not stated) | 70% (active) |
| O=c1cccccc1[O-].O=c1cccccc1[O-].O=c1cccccc1[O-].[Eu+3] | -29% |
| O=C1c2ccccc2C(=O)c2sc(Nc3ccccc3Cl)nc21 | 13% |
| NC(CCCCCCCCCCCCC(N)C(=O)c1ccccc1)C(=O)c1ccccc1 (configuration not stated) | -6% |
| CC1=C(C)C(=O)C2=C(OCCO2)C1=O | 0% |
| c1ccc(-c2cc(C3CO3)c3ccccc3n2)cc1 (configuration not stated) | 1% |
| S=C1C(=Nc2ccccc2)N(c2ccccc2)/C(=N\c2ccccn2)N1c1ccccc1 | -2% |

| SMILES | growth inhibition |
| --- | --- |
| CCC(OC(C)=O)C1CC(C(C)C)CCC1C (configuration not stated) | -43% |
| CC(C)=CCc1c2c(c(O)c3c(=O)c(-c4ccc(O)c(O)c4)coc13)C=CC(C)(C)O2 | -17% |
| O=C(NC(N1CCN(c2cc3c(cc2F)c(=O)c(C(=O)O)cn3C2CC2)CC1)(C(F)(F)F)C(F)(F)F)c1ccccc1 | 5% |
| Fc1cc(F)c(F)c(S)c1F | -28% |
| COc1ccc2cc3c4cc5c(cc4cc[n+]3cc2c1OC)OCO5 | 70% (active) |
| CCCCCCCCNCCCCCCCC | 3% |
| Nc1cc(Cl)ccc1Nc1ccccc1 | -15% |
| O=C(/C(=C/c1ccc(O)cc1)c1ccccc1)c1ccccc1 | -2% |
| O=Cc1ccccc1C=O | 12% |
| C1=CCN([B-](c2ccccc2)[C+]2CCCCC2)C=C1 | -49% |
| CC/C(=C(\c1ccccc1)c1ccc(OCC[N+](C)(C)C)cc1)c1ccccc1 | 85% (active) |
| O=S(=O)(c1cccc(C(F)(F)F)c1)N1c2ccccc2-n2cccc2C1c1cccnc1 (configuration not stated) | 5% |
| Nc1ccc2c(c1)C(=O)c1c(F)cccc1-2 | 11% |
| CN(C)/C(=N/C(=S)Nc1ccccc1)SCc1ccccc1 | -5% |
| CCN(CC)C(=S)N/N=C(\C)c1ccccc1O | -13% |
| CC(C)OC(=O)NNc1cc(Cl)ccc1Cl | 22% |
| CC(C)CCC[C@@H](C)[C@H]1CC[C@H]2[C@@H]3CC[C@H]4C[C@H](N)CC[C@]4(C)[C@H]3CC[C@]12C | 4% |
| O=C1c2ccccc2-c2ccc(N=Cc3ccccc3)cc21 | -11% |

same assay, conditions: S. cerevisiae rad50 strain growth inhibition; at 5.0 µM (retest, dose inferred, filed as 0.5); stronger effect = higher value

| SMILES | growth inhibition |
| --- | --- |
| COc1ccc2nc3cccc([N+](=O)[O-])c3c(NCCNCCN(C)C)c2c1 | 29% |
| Cc1cccc(/C=N/NC(=S)NC2CCCCC2)n1 | -32% |
| COC(=O)C(=O)c1c(-c2ccc(Cl)c(Cl)c2)[nH]c2[nH]n(-c3ccccc3)c(=O)c2c1=O | -5% |
| c1ccc([P+](CCN2Cc3ccccc3C2)(c2ccccc2)c2ccccc2)cc1 | 64% |
| Cc1cc(C)c2[s+]snc2c1 | -5% |
| CC(C)(Br)C(=O)/C=C/c1ccccc1 | 15% |
| Cc1ccc(S(=O)(=O)NC(=O)C2C(=O)CC3(CCCCC3)CC2=O)cc1 | 10% |
| NC(=S)N1N=C2c3ccccc3CC[C@H]2[C@@H]1c1ccc(Cl)cc1 | -20% |
| O=[N+]([O-])/C=C/c1cc2ccc3ccccc3c2[nH]1 | 63% |
| O=C1C(=C2CCCC2)CCC1CN1CCCCC1 (configuration not stated) | -3% |
| OC(CC(O)(C(F)(F)F)C(F)(F)F)c1ccc(C(O)CC(O)(C(F)(F)F)C(F)(F)F)cc1 (configuration not stated) | 36% |
| COc1cc2c(cc1OC)[C@@H](Nc1ccc(C#N)cc1)C1COC(=O)[C@@H]1C2c1cc(OC)c(O)c(OC)c1 (some centres not stated) | 88% (active) |
| O=c1cccccc1[O-].O=c1cccccc1[O-].O=c1cccccc1[O-].[Eu+3] | 38% |
| O=C1c2ccccc2C(=O)c2sc(Nc3ccccc3Cl)nc21 | 87% (active) |
| NC(CCCCCCCCCCCCC(N)C(=O)c1ccccc1)C(=O)c1ccccc1 (configuration not stated) | -9% |
| CC1=C(C)C(=O)C2=C(OCCO2)C1=O | -23% |
| c1ccc(-c2cc(C3CO3)c3ccccc3n2)cc1 (configuration not stated) | -14% |
| S=C1C(=Nc2ccccc2)N(c2ccccc2)/C(=N\c2ccccn2)N1c1ccccc1 | 41% |

| SMILES | growth inhibition |
| --- | --- |
| CCC(OC(C)=O)C1CC(C(C)C)CCC1C (configuration not stated) | 3% |
| CC(C)=CCc1c2c(c(O)c3c(=O)c(-c4ccc(O)c(O)c4)coc13)C=CC(C)(C)O2 | -3% |
| O=C(NC(N1CCN(c2cc3c(cc2F)c(=O)c(C(=O)O)cn3C2CC2)CC1)(C(F)(F)F)C(F)(F)F)c1ccccc1 | -1% |
| Fc1cc(F)c(F)c(S)c1F | -12% |
| COc1ccc2cc3c4cc5c(cc4cc[n+]3cc2c1OC)OCO5 | 76% (active) |
| CCCCCCCCNCCCCCCCC | 67% |
| Nc1cc(Cl)ccc1Nc1ccccc1 | 60% |
| O=C(/C(=C/c1ccc(O)cc1)c1ccccc1)c1ccccc1 | 27% |
| O=Cc1ccccc1C=O | -6% |
| C1=CCN([B-](c2ccccc2)[C+]2CCCCC2)C=C1 | -2% |
| CC/C(=C(\c1ccccc1)c1ccc(OCC[N+](C)(C)C)cc1)c1ccccc1 | 70% (active) |
| O=S(=O)(c1cccc(C(F)(F)F)c1)N1c2ccccc2-n2cccc2C1c1cccnc1 (configuration not stated) | 27% |
| Nc1ccc2c(c1)C(=O)c1c(F)cccc1-2 | -129% |
| CN(C)/C(=N/C(=S)Nc1ccccc1)SCc1ccccc1 | -7% |
| CCN(CC)C(=S)N/N=C(\C)c1ccccc1O | -1% |
| CC(C)OC(=O)NNc1cc(Cl)ccc1Cl | 19% |
| CC(C)CCC[C@@H](C)[C@H]1CC[C@H]2[C@@H]3CC[C@H]4C[C@H](N)CC[C@]4(C)[C@H]3CC[C@]12C | -19% |
| O=C1c2ccccc2-c2ccc(N=Cc3ccccc3)cc21 | 8% |
